# Source: PubChem BioAssay (NCATS)
# A number with no mark means an inactive call. Results filed as inconclusive are left out. A call without a number means that no potency is given here. The source made the active and inactive calls. Calls follow the shape of the dose curve; as a rule, active = well fitted curve in the direction sought with a large enough effect; inconclusive = small, poorly fitted or top-dose-only effect, or another doubt; inactive = no such curve, though single readings can be large; an effect the other way counts as inactive or inconclusive.
# Legend:
# [1] = target: Glutathione peroxidase 1 (Homo sapiens) (UniProt P07203); test: Primary qHTS Assay for Inhibitors of Recombinant Selenoprotein Glutathione Peroxidase 1 (GPX1) (AID 1845191); also: nearly all actives have a fitted effect of over 65% in size
# Glutathione peroxidase 1 (Homo sapiens), sequence (P07203 whole entry, looked up): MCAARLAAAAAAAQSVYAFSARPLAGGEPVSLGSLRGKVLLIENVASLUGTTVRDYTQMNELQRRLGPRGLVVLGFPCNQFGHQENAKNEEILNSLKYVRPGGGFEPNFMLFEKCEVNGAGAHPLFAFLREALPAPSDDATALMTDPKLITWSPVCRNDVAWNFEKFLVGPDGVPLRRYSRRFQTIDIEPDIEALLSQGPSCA
# In short: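 10 nM GPX1 + cpd, 30 min RT; start w/ 1 mM GSH, 0.5 mM cumene hydroperoxide, 0.5 mM NADPH, 100 nM GR, 0.01% BSA; buffer 50 mM Tris-HCl pH 7.5, 2 mM EDTA, 150 mM NaCl; Fl 340/450, 0 & 15 min.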
# [2] = target: Phospholipid hydroperoxide glutathione peroxidase GPX4 (Homo sapiens) (UniProt P36969); test: Primary qHTS Assay for Inhibitors of Recombinant Selenoprotein Glutathione Peroxidase 4 (GPX4) (AID 1845192); also: nearly all actives have a fitted effect of over 65% in size; as to activity change, negative = inhibition: series mostly up to about 50 µM
# Phospholipid hydroperoxide glutathione peroxidase GPX4 (Homo sapiens), sequence (P36969 whole entry, looked up): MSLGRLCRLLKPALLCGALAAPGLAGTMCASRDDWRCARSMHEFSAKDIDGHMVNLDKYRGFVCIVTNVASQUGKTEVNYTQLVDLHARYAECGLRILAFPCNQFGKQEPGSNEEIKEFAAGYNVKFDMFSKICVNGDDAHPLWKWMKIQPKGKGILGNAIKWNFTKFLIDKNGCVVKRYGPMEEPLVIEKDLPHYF
# In short: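 NADPH consumption, followed by fluorescence at 340/450 nm between 0 and 15 min, reports GPX4 activity via coupled glutathione reductase (100 nM). Enzyme 200 nM was pre-exposed to compound 30 min; 0.5 mM cumene hydroperoxide and 1 mM GSH served as substrates.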
# [3] = target: Luciferin 4-monooxygenase (Photinus pyralis) (UniProt P08659); test: Primary firefly luciferase (FLuc) qHTS assay for identification of artifact compounds. (AID 1845220); also: nearly all actives have a fitted effect of over 60% in size; as to activity change, negative = inhibition: series mostly up to about 54 µM
# In short: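 FLuc 10 nM; luciferin 10 uM; ATP 10 uM; Tris-acetate pH 7.6, Mg-acetate 10 mM; 15 min RT preincubation; 5 min reaction; luminescence.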
# [4] = Primary fluorescence-based thiol-reactive (MSTI) qHTS assay for identification of artifact compounds. (AID 1845221); also: nearly all actives have a fitted effect of over 65% in size; also: potency is read from the fitted curve at half-maximal effect;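 as to activity change, negative = thiol reactive: series mostly up to about 54 µM; thiol-reactive compounds lower the probe fluorescence signal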
# In short: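 One-hour, room-temperature, dark incubation of compound with 4 uM MSTI in PBS (pH 7.4, 2% DMSO) precedes a fluorescence read at 525 nm excitation, 598 nm emission; Hill-equation fitting yields concentration-response values.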
# [5] = tested on: Nanoluciferase (engineered Oplophorus gracilirostris luciferase); test: Primary Nanoluciferase (NLuc) qHTS assay for identification of artifact compounds. (AID 1845222); also: potency is read from the fitted curve at half-maximal effect;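 as to activity, negative = inhibition: NLuc secreted into diluted conditioned medium of S16 cells; series mostly up to about 54 µM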
# In short: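 NLuc from S16 cell medium (1:55) plus test compounds, 15 min, room temperature. Luminescence after Nano-Glo (1:100) addition, 5 min.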
Structure (SMILES),Potency [1],Potency [2],Potency [3],Potency [4],Potency [5],"activity change, negative = inhibition [3]","activity change, negative = thiol reactive [4]","activity, negative = inhibition [5]",outcome [3]
CCC(CC)CC1(C(=O)Nc2ccccc2SC(=O)C(C)C)CCCCC1,inactive,inactive,inactive,inactive,inactive,,,,
CC1=C2C[C@@]3(C)C(CCC[C@@H]3C)C(O)C2(O)OC1=O (stereo not given in full),inactive,inactive,inactive,inactive,inactive,,,,
COC(=O)C1=COC(O[C@@H]2O[C@H](CO)[C@@H](O)[C@H](O)[C@H]2O)/C(=C\COC(=O)/C=C/c2ccccc2)C1CC(=O)OCCc1ccc(O)cc1 (stereo not given in full),inactive,inactive,inactive,inactive,inactive,,,,
CC(C)=C1CC2[C@](C)(CC[C@@H](OC(=O)C3(C)OC3C)[C@@]2(C)O)CC1=O (stereo not given in full),inactive,inactive,inactive,inactive,inactive,,,,
CCOc1nc2c(N)ncnc2n1CC,inactive,inactive,inactive,inactive,inactive,,,,
CC(C)C1C(OC(=O)/C=C/c2ccccc2)CC2(C)OC2CCC2(C)OC2C1O (stereo not given),inactive,inactive,inactive,inactive,inactive,,,,
CC(=O)OC[C@]12[C@@H](OC(=O)c3ccoc3)C[C@@H]3[C@@H](OC(C)=O)[C@]1(OC3(C)C)[C@@](C)(O)C[C@H](OC(=O)c1ccoc1)[C@@H]2OC(=O)c1ccoc1,inactive,inactive,inactive,inactive,inactive,,,,
C/C=C(/C)C(=O)OC1CC(C)(C)CC2C3=CCC4C5(C)CCC(OC6OC(C)C(OC7OC(C(=O)O)C(O)C(OC8OC(CO)C(O)C(O)C8OC8OC(CO)C(O)C(O)C8O)C7O)C(O)C6O)C(C)(C)C5CCC4(C)C3(C)C(OC(=O)/C=C/C=C/C=C/CCC)C(OC(C)=O)C12CO (stereo not given),inactive,inactive,,,,1.89% [at 11.6 µM],260% [at 11.5 µM],-1.65% [at 11.6 µM],
COc1cc2c(c(OC)c1O)C(c1ccc(O)cc1)C1C(=O)OC3C(COC(=O)C1=C2)OC(CO)(OC1OC(COC(=O)/C=C/c2ccc(OC4OC(C)C(O)C(O)C4O)cc2)C(O)C(O)C1O)C3O (stereo not given),inactive,inactive,,4.5 µM (active),,-10.6% [at 11.6 µM],,-14.9% [at 11.6 µM],
CC1(C)COC(=O)[C@@H]1O[C@@H]1O[C@H](CO)[C@@H](O)[C@H](O)[C@H]1O,inactive,inactive,inactive,inactive,inactive,,,,
CSCC1OC(n2cnc3c(=O)[nH]cnc32)C(O)C1O (stereo not given),inactive,inactive,inactive,inactive,inactive,,,,
CC(C)[C@@](O)(c1ccc2cc(OC(F)F)c(OC(F)F)cc2c1)c1cn[nH]n1,inactive,inactive,inactive,inactive,inactive,,,,
C/C=C(/C)C(=O)O[C@H]1C[C@]2(C)O[C@@H]2[C@@H](OC(C)=O)[C@@]2(C)CC[C@@](O)(C(C)C)[C@H]12,inactive,inactive,inactive,inactive,inactive,,,,
CC1(C)CC[C@]2(C(=O)O[C@@H]3O[C@H](CO[C@@H]4O[C@H](CO)[C@@H](O)[C@H](O)[C@H]4O)[C@@H](O)[C@H](O[C@@H]4O[C@H](CO)[C@@H](O)[C@H](O)[C@H]4O)[C@H]3O)[C@H](O)C[C@]3(C)C(=CCC4[C@@]5(C)CC[C@H](O[C@@H]6OC[C@@H](O)[C@H](O)[C@H]6O)[C@@](C)(C(=O)O)C5CC[C@]43C)[C@@H]2C1 (stereo not given in full),inactive,inactive,,,,,59.1% [at 11.5 µM],-3.16% [at 11.6 µM],inactive [at 11.6 µM]
CC1CCC2(C(=O)O)CCC3(C)C(=CCC4C5(C)C[C@@H](O)[C@@H](O)C(C)(CO)C5CCC43C)C2C1(C)O (stereo not given in full),inactive,inactive,inactive,inactive,inactive,,,,
CCNC(=O)OC1CCN(c2nncc3cc(OC)c(OC)cc23)CC1,inactive,inactive,inactive,inactive,inactive,,,,
COC(=O)C1=COC(OC2OC(CO)C(O)C(O)C2O)C2C(COC(=O)/C=C/c3ccc(O)cc3)C(O)C(O)C12 (stereo not given),inactive,inactive,inactive,5.82 µM (active),inactive,,,,
CC(=O)OC1C(CO)OC(O[C@H]2[C@H](OC(=O)[C@]34CCC(C)(C)C[C@H]3C3=CCC5[C@@]6(C)CC[C@H](O[C@@H]7O[C@H](C(=O)O)[C@@H](O)[C@H](O[C@@H]8OC[C@@H](O)[C@H](O)[C@H]8O)[C@H]7O[C@@H]7O[C@H](CO)[C@H](O)[C@H](O)[C@H]7O)[C@@](C)(C=O)C6CC[C@@]5(C)[C@]3(C)C[C@H]4O)O[C@H](C)[C@H](OC3OC(C)C(OC4OCC(O)C(O)C4O)C(O)C3O)[C@@H]2O)C(O)C1O (stereo not given in full),inactive,inactive,,,,2.42% [at 11.6 µM],290% [at 11.5 µM],1.69% [at 11.6 µM],
CNC(C)C(=O)NC(C(=O)N1CCCC1C(=O)Nc1cccc2ncccc12)C(C)C (stereo not given),inactive,inactive,inactive,inactive,inactive,,,,
CC(O)C1CCC2C3CCC4CC(OC5OC(C(=O)O)C(O)C(O)C5O)CCC4(C)C3CCC12C (stereo not given),inactive,inactive,inactive,inactive,inactive,,,,
C=C(CCO)C(=O)OCC1OCC(OC(=O)C(=C)CCO[C@@H]2O[C@H](COC(=O)C(=C)CCO[C@@H]3O[C@H](CO)[C@@H](O)[C@H](O)[C@H]3O)[C@@H](O)[C@H](O)[C@H]2O)C(O)C1O (stereo not given in full),inactive,inactive,inactive,inactive,inactive,,,,

Structure (SMILES),Potency [1],Potency [2],Potency [3],Potency [4],Potency [5],"activity change, negative = inhibition [3]","activity change, negative = thiol reactive [4]","activity, negative = inhibition [5]",outcome [3]
C[C@@H]1[C@H](O)[C@@H]2OC(=O)C3=C2[C@H](CCC3)[C@@]12C[C@@H](c1ccoc1)OC2=O,inactive,inactive,inactive,inactive,inactive,,,,
CC1(CO)CCCC2(C)C1C(OC(=O)c1ccccc1)CC1C(=O)OCC12O (stereo not given),inactive,inactive,inactive,inactive,inactive,,,,
OC[C@H]1O[C@@H](O[C@H]2[C@H](O)[C@@H](CO)O[C@@H](OCc3ccccc3)[C@@H]2O[C@@H]2OC[C@](O)(CO)[C@H]2O)[C@H](O)[C@@H](O)[C@@H]1O,inactive,inactive,inactive,inactive,inactive,,,,
C=C1CC[C@@H]2[C@@](C)(CO[C@@H]3O[C@H](CO)[C@@H](O)[C@H](O)[C@H]3O)[C@H](O)CC[C@@]2(C)[C@@H]1CC/C(C)=C/CO[C@@H]1O[C@H](CO)[C@@H](O)[C@H](O)[C@H]1O,inactive,inactive,inactive,inactive,inactive,,,,
CC[C@@H](C)[C@H](N)C(=O)N1Cc2ccccc2C1,inactive,inactive,inactive,inactive,inactive,,,,
COc1ccc(CCC(=O)O)c(O[C@@H]2O[C@H](CO)[C@@H](O)[C@H](O)[C@H]2O)c1,inactive,inactive,inactive,inactive,inactive,,,,
CC[C@H]1OC(=O)[C@H](C)[C@@H](O[C@H]2C[C@@](C)(OC)[C@@H](O)[C@H](C)O2)C(C)[C@@H](O[C@@H]2O[C@H](C)C[C@H](N(C)C)[C@H]2O)[C@](C)(O)C[C@@H](C)CN(C)[C@H](C)[C@@H](O)[C@]1(C)O (stereo not given in full),inactive,inactive,inactive,inactive,inactive,,,,
N#CN1CCC[C@@H](n2nc(-c3ccc(Oc4ccc(F)cc4F)cc3)c(C(N)=O)c2N)C1,inactive,inactive,inactive,inactive,inactive,,,,
C/C(=C\CC[C@H](CO)[C@@H]1CC[C@]2(C)C3=C(CC[C@@]12C)[C@@]1(C)CCC(=O)C(C)(C)C1CC3)C(=O)O (stereo not given in full),inactive,inactive,inactive,inactive,inactive,,,,
CC1=C2C(=O)C=C(CO[C@@H]3O[C@H](CO)[C@@H](O)[C@H](O)[C@H]3O)[C@@H]2[C@H]2OC(=O)[C@H](C)[C@@H]2[C@@H](O)C1,inactive,inactive,inactive,inactive,inactive,,,,
OC[C@@]1(O)CO[C@H](OC[C@H]2O[C@@H](OC(CCCCc3ccc(O)cc3)CCc3ccc(O)cc3)[C@H](O)[C@@H](O)[C@@H]2O)[C@@H]1O (stereo not given in full),inactive,inactive,inactive,inactive,inactive,,,,
CCCC(=O)Nc1cccc(NC(=O)c2ccccc2Br)c1,inactive,inactive,inactive,inactive,inactive,,,,
C=C1CC2C3(C)C(O)CC(=O)C(C)(C)C3C(O)C(OC(C)=O)C2(C)C2C(=O)OC(C)(C(=O)OC)C(=O)C12C (stereo not given),inactive,inactive,inactive,inactive,inactive,,,,
O=C(OCc1ccccc1O[C@@H]1O[C@H](CO)[C@@H](O)[C@H](O)[C@H]1O)C1(O)C=CCCC1O (stereo not given in full),inactive,inactive,inactive,5.82 µM (active),inactive,,,,
COc1c2cc(c(O[C@@H]3O[C@H](CO)[C@@H](O)[C@H](O)[C@H]3O)c1OC)CCCCC(O)CCc1ccc(O)c-2c1 (stereo not given in full),inactive,inactive,inactive,6.53 µM (active),inactive,,,,
COC(=O)C1=CO[C@@H](O[C@@H]2O[C@H](CO)[C@@H](O)[C@H](O)[C@H]2O)/C(=C\CO)[C@@H]1CC(=O)OCCc1ccc(O)cc1,inactive,inactive,inactive,6.53 µM (active),inactive,,,,
O=C(Cc1ccc(Cl)cc1)Nc1cnccc1C(=O)O,inactive,inactive,inactive,inactive,9.53 µM (active),,,,
COC(=O)C(CC1(O)c2ccccc2N2C(=O)C(C)(C)N(O)C21)n1cnc2ccccc2c1=O (stereo not given),inactive,inactive,inactive,inactive,inactive,,,,
CC(=O)OC[C@]12[C@H](OC(C)=O)[C@H](OC(=O)c3ccccc3)[C@@H]3[C@@H](OC(C)=O)[C@]1(OC3(C)C)[C@H](C)C[C@H](OC(=O)c1ccccc1)[C@@H]2OC(=O)c1ccccc1,inactive,inactive,inactive,inactive,inactive,,,,
CC(C)(O)[C@@H]1CC[C@]2(CO)[C@@H](O)CC[C@](C)(O)[C@H]2[C@@H]1O[C@@H]1O[C@H](CO)[C@@H](O)[C@H](O)[C@H]1O,inactive,inactive,inactive,inactive,inactive,,,,
